Laboratory results taken from PubChem BioAssay (NCATS).
Several values for one entry are separate records, joined by “and”; a condition that tells them apart may be missing. Equal entries are not always repeated. Records with an inconclusive call do not appear. More than one record can exist for a structure, and the calls need not agree. Activity calls are given as the source filed them. The call rests on the fitted dose curve; in most records, active means well fitted inhibition curve with a large enough effect; inconclusive means small, poorly fitted or top-dose-only effect; inactive means flat fitted curve, though single readings scatter.

Assays:
CRL-7250 = normal cell line; assay: Cytotoxic Profiling of Annotated Libraries Using Quantitative High-Throughput Screening (AID 1296008); conditions: Five cell lines viability, CellTiter-Glo ATP luminescence, 48-72 h; max response: active compounds read low; further: potency means the concentration at half of the fitted maximal effect; on max response: on the % scale 0 is the no-effect control and ±100 the full control effect
Method in brief: (§1)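 Cells exposed to compounds for 48 or 72 hr at 37 degrees Celsius. Viability read as ATP-coupled luminescence with CellTiter-Glo after 10 min at room temperature.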

HEK293 = assay: as above; conditions: Five cell lines viability, CellTiter-Glo ATP luminescence, 48-72 h; max response: active compounds read low
Method in brief: as §1

FAB9 = assay: qHTS profiling for inhibitors of Plasmodium falciparum proliferation (AID 504749);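 further: 0% = DMSO vehicle and full inhibition = artemisinin control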; conditions: P. falciparum in erythrocytes, SYBR Green DNA, 72 h; series mostly up to 28.7 µM
Method in brief: (§2)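 Each compound contacts P. falciparum-infected red blood cells for 72 h at 37 C; lysis buffer (Tris, EDTA, saponin, Triton X, SYBR Green I) is added and fluorescence measured next morning; values normalized to controls.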

GB4 = assay: as above; conditions: P. falciparum in erythrocytes, SYBR Green DNA, 72 h; series mostly up to 28.7 µM
Method in brief: as §2

HB3 = assay: as above; conditions: P. falciparum in erythrocytes, SYBR Green DNA, 72 h; series mostly up to 28.7 µM
Method in brief: as §2

ICS = assay: as above; conditions: P. falciparum in erythrocytes, SYBR Green DNA, 72 h; series mostly up to 28.7 µM
Method in brief: as §2

JCK = assay: as above; conditions: P. falciparum in erythrocytes, SYBR Green DNA, 72 h; series mostly up to 28.7 µM
Method in brief: as §2

N140 = assay: as above; conditions: P. falciparum in erythrocytes, SYBR Green DNA, 72 h; series mostly up to 28.7 µM
Method in brief: as §2

P93_24 = assay: as above; conditions: P. falciparum in erythrocytes, SYBR Green DNA, 72 h; series mostly up to 28.7 µM
Method in brief: as §2

P94_40 = assay: as above; conditions: P. falciparum in erythrocytes, SYBR Green DNA, 72 h; series mostly up to 28.7 µM
Method in brief: as §2

PAD = assay: as above; conditions: P. falciparum in erythrocytes, SYBR Green DNA, 72 h; series mostly up to 28.7 µM
Method in brief: as §2

PC15 = assay: as above; conditions: P. falciparum in erythrocytes, SYBR Green DNA, 72 h; series mostly up to 28.7 µM
Method in brief: as §2

PC26 = assay: as above; conditions: P. falciparum in erythrocytes, SYBR Green DNA, 72 h; series mostly up to 28.7 µM
Method in brief: as §2

PC49 = assay: as above; conditions: P. falciparum in erythrocytes, SYBR Green DNA, 72 h; series mostly up to 28.7 µM
Method in brief: as §2

SC27B = assay: as above; conditions: P. falciparum in erythrocytes, SYBR Green DNA, 72 h; series mostly up to 28.7 µM
Method in brief: as §2

TAB109 = assay: as above; conditions: P. falciparum in erythrocytes, SYBR Green DNA, 72 h; series mostly up to 28.7 µM
Method in brief: as §2

TAB113 = assay: as above; conditions: P. falciparum in erythrocytes, SYBR Green DNA, 72 h; series mostly up to 28.7 µM
Method in brief: as §2

TAB165 = assay: as above; conditions: P. falciparum in erythrocytes, SYBR Green DNA, 72 h; series mostly up to 28.7 µM
Method in brief: as §2

W2 = assay: as above; conditions: P. falciparum in erythrocytes, SYBR Green DNA, 72 h; series mostly up to 28.7 µM
Method in brief: as §2

HaCat = assay: Cytotoxic Profiling of Annotated Libraries Using Quantitative High-Throughput Screening (AID 1296008); conditions: Five cell lines viability, CellTiter-Glo ATP luminescence, 48-72 h; max response: active compounds read low; further: potency means the concentration at half of the fitted maximal effect; on max response: on the % scale 0 is the no-effect control and ±100 the full control effect
Method in brief: as §1
Further: nearly all actives have a fitted effect of over 60% in size.

CCN(CCO)CCCOc1ccc2c(Nc3cc(CC(=O)Nc4cccc(F)c4)[nH]n3)ncnc2c1
inactive: max response (CRL-7250) -19.9%

Cc1ccc(C(=O)N(CCCN)[C@@H](c2nc3cc(Cl)ccc3c(=O)n2Cc2ccccc2)C(C)C)cc1
inactive: max response (CRL-7250) -35.4% | max response (HEK293) -91.6%

Cn1c(=O)c(Oc2ccc(F)cc2F)cc2cnc(NC3CCOCC3)nc21
inactive: max response (CRL-7250) -20.5%

O=C1CCCC(=O)C1C(=O)c1ccc(C(F)(F)F)cc1[N+](=O)[O-]
inactive: max response (CRL-7250) -12.8% | max response (HEK293) 0.204%

CN1N=C(N)c2cn([C@@H]3O[C@H](COP(=O)(O)O)[C@@H](O)[C@@H]3O)c3ncnc1c23
active: Potency (CRL-7250) 1.32 µM

O=C(c1ccc(C=Cc2n[nH]c3ccccc23)cc1)N1CCNCC1
inactive: max response (CRL-7250) -12.3% | max response (HEK293) -9.22%

O=C(NC[C@H](O)CO)c1ccncc1Nc1ccc(I)cc1F
inactive: max response (HEK293) -10.7%
active: Potency (CRL-7250) 16.6 µM

CC[C@H](CC#N)OC(=O)N[C@@H](C)c1cccc(NC(=O)Nc2ccc(-c3cnco3)c(OC)c2)c1
active: Potency (CRL-7250) 1.66 µM and 1.03 µM | Potency (HEK293) 0.418 µM

NS(=O)(=O)c1cc(Cl)c(Cl)c(S(N)(=O)=O)c1
inactive: outcome (FAB9) | Potency (GB4) | Potency (HB3) | Potency (ICS) | outcome (JCK) | Potency (N140) | Potency (P93_24) | Potency (P94_40) | Potency (PAD) | outcome (PC15) | Potency (PC26) | outcome (PC49) | Potency (SC27B) | Potency (TAB109) | Potency (TAB113) | Potency (TAB165) | Potency (W2) | max response (CRL-7250) 0.0999% | outcome (CRL-7250) | max response (HaCat) -2.36% | outcome (HaCat)

Cc1nc(C(=O)NCC(=O)O)c(O)c2ccc(Oc3ccccc3)cc12
inactive: max response (CRL-7250) -26.8% | max response (HEK293) -3.39% and -0.739% | outcome (HaCat)

CCCCCOC(=O)Nc1nc(=O)n([C@@H]2O[C@H](C)[C@@H](O)C2O)cc1F (some centres not stated)
inactive: max response (CRL-7250) 0.279% | max response (HEK293) -5.3% | max response (HaCat) -7.75%

CC1C(=O)OC2C(O)C34C5CC(C(C)(C)C)C36C(OC(=O)C6O)OC4(C(=O)O5)C12O (configuration not stated)
inactive: outcome (CRL-7250) | max response (HEK293) -2.56% | outcome (HaCat)

CN(C)c1nc(Cc2ccc(NC(=O)c3ccc(C(F)(F)F)cc3)cc2)nc(N(C)C)c1CC(=O)O
inactive: outcome (CRL-7250) | max response (HEK293) 3.18% | outcome (HEK293) | outcome (HaCat)

CC(C)C[C@@H](N)[C@H](O)C(=O)N[C@H](C(=O)N[C@H](C(=O)N[C@@H](CC(=O)O)C(=O)O)C(C)C)C(C)C
inactive: max response (CRL-7250) 3.99% | max response (HEK293) 3.01% | max response (HaCat) 1.98%

C[C@@]1(c2cc(-c3cncnc3)c(F)cc2F)CCSC(N)=N1
inactive: max response (CRL-7250) 3.38% and -17.5% | max response (HEK293) 1.85% and -22.9% | max response (HaCat) -8.12% and -24.8%

O=C(O)CCNc1cc(N2CCc3ccccc3CC2)nc(-c2ccccn2)n1
inactive: max response (CRL-7250) -1.59% and -1.08% and -1.74% | max response (HEK293) 1.95% and -5.12% | outcome (HEK293) | max response (HaCat) -11.8% | outcome (HaCat)

CC[C@H](C)C(=O)O[C@H]1C[C@H](O)C=C2C=C[C@H](C)[C@H](CC[C@@H](O)C[C@@H](O)CC(=O)O)[C@H]21
inactive: max response (CRL-7250) -6.33% | max response (HEK293) 0.44% | max response (HaCat) -9.82%

O[C@@H](COc1cccc2ncccc12)CN1CCN(C2c3ccccc3[C@@H]3[C@H](c4ccccc42)C3(F)F)CC1 (some centres not stated)
active: Potency (HEK293) 10.6 µM and 18.4 µM
inactive: outcome (CRL-7250) | max response (HaCat) -3.25%

Cc1ccc2c(c1)c1c(n2CCc2ccc(C)nc2)CCN(C)C1
inactive: outcome (CRL-7250) | max response (HEK293) -7.19% | max response (HaCat) -15.7% | outcome (HaCat)
active: Potency (HEK293) 14.6 µM

N#Cc1ccc(Oc2ccc3c(c2)COB3O)cc1
inactive: outcome (CRL-7250) | max response (HEK293) -0.565% | max response (HaCat) -2.09% and 3.76%

Cn1c(=O)c(-c2c(Cl)cccc2Cl)cc2cnc(Nc3cccc(C(=O)O)c3)nc21
inactive: max response (HEK293) -22.7% | outcome (HaCat)
active: Potency (CRL-7250) 1.16 µM | Potency (HEK293) 2.31 µM

O=C(CC12CC3CC(CC(C3)C1)C2)Nc1cccc2nc(NCCNCCO)ccc12
inactive: max response (CRL-7250) -13.8% and 3.99% | max response (HEK293) -37.5% | outcome (HaCat)

COc1cc(Nc2nc3ccccc3nc2NS(=O)(=O)c2ccc(NC(=O)c3ccc(C)c(OC)c3)cc2)cc(OC)c1
inactive: max response (CRL-7250) -27.1% and -5.83% | outcome (HEK293) | max response (HaCat) -23.6% and -15%
